About 83,000 compounds went through this panel and 20% of them were active in at least one assay; those are over-represented in the sample as a whole.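 Treatment: one concentration, 48 hours, 96-well format. Scoring: percent growth, with anything below 10 considered active.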 A number with no mark means an inactive call. Calls of active or inactive are those of the source.
Legend:
Experiment in all cases: NCI-60 one-dose screen, 48 h (100 = growth as untreated, 0 = no growth, -100 = all killed)
Conditions in all cases: 10 µM unless noted
[1] = system: DU-145 prostate
[2] = system: MALME-3M melanoma
[3] = system: MDA-MB-231 breast
[4] = system: RXF 393 renal
[5] = system: SF-268 CNS
[6] = system: SF-295 CNS
[7] = system: SF-539 CNS
[8] = system: UACC-257 melanoma
[9] = system: M14 melanoma

| SMILES | growth [1] | growth [2] | growth [3] | growth [4] | growth [5] | growth [6] | growth [7] | growth [8] | growth [9] |
| --- | --- | --- | --- | --- | --- | --- | --- | --- | --- |
| Cc1ccc(C(=O)/C(=C\c2ccc([N+](=O)[O-])cc2)S(=O)Cc2ccc(Cl)cc2)cc1 (stereo not drawn) | 23.3% | 34.1% | 23.8% | -69% (active) | 25.5% | 73.2% | 53.5% | 94.9% | 41.4% |
| O=C1/C=C/[C@@H](O)[C@@H]2C[C@@H](O)C[C@H]2/C=C/CCC[C@H](CCc2cccc3ccccc23)O1 | 19% | -17.7% (active) | -41.2% (active) | -30.9% (active) | 16.6% | 7.76% (active) | 21.7% | 26.1% | 5.14% (active) |
| C#Cc1cccc(NC(=O)Nc2cccc(NC(=O)CCl)c2)c1 | 44.4% [8.25 µM] | -50.2% [8.25 µM] (active) | -61% [8.25 µM] (active) | -48.7% [8.25 µM] (active) | -2.2% [8.25 µM] (active) | 45% [8.25 µM] | -95.2% [8.25 µM] (active) | 48.7% [8.25 µM] | 6.26% [8.25 µM] (active) |
| COc1cc(/C=C2\COc3ccc(-c4ccccc4)cc3C2=O)cc(OC)c1 | 85.8% | 101% | 95.5% | 66.1% | 82.3% | 68.9% | 100% | 70.9% | 91.9% |
| COc1cc(C2C3=C(COC3=O)N(CCO)c3cc4c(cc32)CCC4)cc(OC)c1OC (stereo not drawn) | -23.7% (active) | 54.9% | 1.31% (active) | 26.5% | 22% | -23.6% (active) | -29.8% (active) | 52.9% | -34% (active) |
| NS(=O)(=O)c1ccc(CCN2C(=O)c3cc(Cl)c(Cl)cc3C2=O)cc1 | 104% | 110% | 107% | 120% | 98.1% | 99.7% | 106% | 99.7% | 106% |
| C=C1C(=O)O[C@H]2[C@H]1CC/C(CNC(=O)c1cccc3ccccc13)=C\CC[C@@]1(C)O[C@@H]21 | 33.8% | 36.2% | 34.1% | 27.5% | 63.1% | 85.9% | 59.7% | 66.2% | 38.2% |
| COc1ccc(/C=C/c2nc(Nc3ccc(S(=O)(=O)NC(C)=O)cc3)c3ccccc3n2)cc1 | 69.5% | 99.1% | 72.4% | 103% | 85.3% | 81.2% | 97.3% | 89.4% | 45.5% |
| COc1cc(CC(=O)n2ncc3ccc(N)cc32)cc(OC)c1OC | 105% | 85.7% | 79.2% | 108% | 93.5% | 91.3% | 88.4% | 105% | 102% |
| N#C/C(=C\c1c(-c2ccccc2)[nH]c2ccccc12)C(=O)c1ccc(Cl)cc1 | 28.3% | 37.2% | 49.9% | 29.2% | 51.4% | 32.1% | -39.7% (active) | 68.2% | 41% |
| COc1ccc2c(c1)oc1c(C)c3c(c(C)c12)C(=O)N(N)C3=O | 27.9% | -5.47% (active) | -4.83% (active) | 28.5% | 39.8% | 12% | -6.28% (active) | 40.5% | 13.9% |
| O=C1CC(=O)OC(c2ccc([N+](=O)[O-])cc2)O1 | 13.9% | -36.6% (active) | -3.22% (active) | -91% (active) | 4.85% (active) | 70.3% | -69.9% (active) | -23.6% (active) | -64.4% (active) |
| OC(c1cccc(C(F)(F)F)c1)c1cnccc1NC1CCCCC1 (stereo not drawn) | 85% | 83.2% | 66.1% | 78.8% | 89.6% | 81% | 91.7% | 87% | 87.9% |
| COc1cc(C2=NN(C(C)=O)C(c3cc(OC)c(OC)c(OC)c3)C2)ccc1O (stereo not drawn) | -1.86% (active) | 49.4% | 4.4% (active) | -20.9% (active) | 36.2% | -55.6% (active) | -30.7% (active) | 60% | -28.3% (active) |
| CC(=O)[C@H]1CCC/C=C/[C@@H]2C[C@H](O)C[C@H]2[C@H](O)/C=C/C(=O)O1 | 25.4% | -11.5% (active) | -34.3% (active) | -32.8% (active) | 12.3% | 3% (active) | 18.5% | 24.1% | 5.74% (active) |
| COc1ccc(/C=C/c2nc(Nc3cccc(NC(C)=O)c3)c3ccccc3n2)cc1 | 88.7% | 102% | 85.3% | 104% | 92.1% | 83.1% | 98.5% | 95.6% | 72.9% |
| CCN(c1ccccc1)S(=O)(=O)c1cc([N+](=O)[O-])ccc1Cl | 94% | 67.6% | 56.3% | 40.7% | 77.4% | 110% | 36.2% | 64.6% | 70.9% |
| O=C1c2cccc3c(-c4ccc5c(c4)ncn5C4CCCCC4)ccc(c23)C(=O)N1CCO | 100% | 105% | 71.1% | 106% | 93.9% | 81.9% | 99% | 94.5% | 106% |
| CCOc1ccc(Nc2nc(-c3ccc4c(c3)NC(=O)CO4)cs2)cc1 | 77.2% | 69.7% | 58% | 87.3% | 87.1% | 158% | 78.2% | 33% | 68.2% |

| SMILES | growth [1] | growth [2] | growth [3] | growth [4] | growth [5] | growth [6] | growth [7] | growth [8] | growth [9] |
| --- | --- | --- | --- | --- | --- | --- | --- | --- | --- |
| COc1cc(-c2cc(-c3ccc(N(C)C)cc3)nc(N3CCOCC3)c2C#N)cc(OC)c1OC | 52.4% | 31.1% | 25.2% | -43.2% (active) | 36% | -20.9% (active) | 47.3% | 24.3% | -61.5% (active) |
| Cn1c(N2NC(=O)C(N=Nc3ccc(S(N)(=O)=O)cc3)C2=O)nc(-c2ccco2)c(C#N)c1=O (stereo not drawn) | 95.7% | 74.7% | 93.8% | -3.8% (active) | 98.8% | 123% | 96.7% | 88.7% | 91.9% |
| Cc1ccc(NS(=O)(=O)c2ccc(-c3cnc(C4CC4)o3)cc2)cc1C(F)(F)F | 87.1% | 65.8% | 78.8% | 69.4% | 77.5% | 43.6% | 65.5% | 73.7% | 48.6% |
| NC(=S)N1N=C(c2ccccc2)CC1c1cn(-c2ccccc2)nc1-c1ccc(OCc2ccccc2)cc1 (stereo not drawn) | 104% | 101% | 99.2% | 110% | 101% | 105% | 102% | 92.9% | 101% |
| CC(C)(C)[Si](C)(C)OC1[C@@H](O[Si](C)(C)C(C)(C)C)[C@@H](CNC(=O)NC(=O)CCl)O[C@H]1n1cnc2c(NC(=O)Nc3ccccc3)ncnc21 (stereo partly drawn) | -2.39% (active) | -70.2% (active) | -72.7% (active) | -93.1% (active) | -77.4% (active) | -71.2% (active) | -86.2% (active) | 14.1% | -56% (active) |
| CCN1Cc2nc3sc(C)c(C)c3c(=O)n2C=C1C | 61.8% | 79% | 58.3% | 45.8% | 101% | 81% | 70% | 69.3% | 27.5% |
| CC(=O)[C@@H]1CC[C@]2(CO)CC[C@]3(C)[C@H](CC[C@@H]4[C@@]5(C)CCCNC(C)(C)[C@@H]5CC[C@]43C)[C@@H]12 | 101% | 92.9% | 107% | 104% | 91.2% | 105% | 105% | 123% | 93.6% |
| O=C(NNc1nc2c(F)cccc2n2cccc12)c1cnccn1 | 26.2% | 18.3% | 31.7% | 37.5% | 30.6% | 8.17% (active) | -0.386% (active) | 16.2% | 3.21% (active) |
| CC(c1ccccc1)C(C(=O)c1ccccc1)c1ccccc1 (stereo not drawn) | 105% | 109% | 71.6% | 90.6% | 94.2% | 91.8% | 98.1% | 105% | 89.7% |
| CCN1C(=O)N(CC)C2Nn3c(s/c(=C\c4ccc(OC)cc4)c3=O)=NC21 (stereo not drawn) | 67.3% | 54.1% | 61.4% | 56.2% | 63.1% | 44.1% | 42.9% | 45% | 39.8% |
| CCNc1nc2ccc(Nc3ccnc4cc(Cl)ccc34)cc2[nH]1 | 97% | 119% | 84.7% | 68.5% | 88.4% | 87.3% | 85.6% | 97.9% | 91.9% |
| O=C(O)c1ccc2c(c1)C(=O)N(Cc1ccccc1)C2=O | 102% | 97.4% | 101% | 103% | 98% | 95% | 103% | 74.2% | 100% |
| CC(=O)Oc1ccc(/C=N/NC(N)=S)nc1 | 81.5% | 97.8% | 87.1% | 34.7% | 66.5% | 104% | 20.4% | 81.4% | 58.2% |
| O=C(/C(=C\c1ccc([N+](=O)[O-])cc1)S(=O)Cc1ccc(Cl)cc1)c1ccc(Cl)cc1 (stereo not drawn) | 77.7% | 92.7% | 76.2% | 52.4% | 64% | 90.5% | 99.1% | 100% | 63.3% |
| COc1ccc(/C=C2\COc3ccc(-c4ccccc4)cc3C2=O)c(OC)c1 | 102% | 91.6% | 93% | 83% | 97.7% | 190% | 97.3% | 82.8% | 92.6% |
| O=c1c2c(c(=O)n1O)c1c3ccc[nH]c3nc1c1nc3[nH]cccc3c12 | 95.4% | 84.3% | 77.4% | 87% | 71.7% | 96% | 83.9% | 85.4% | 94% |
| Cc1nnc2c(Cc3ccccc3)nc3ccccc3n12 | 97.7% | 109% | 96.1% | 95.4% | 89.9% | 99.7% | 95.8% | 104% | 99% |
| COc1cc(/C=C\c2cc(OC)c(OC)c(OC)c2)cc(NC(=O)/C=C/c2cc(OC)c(OC)c(OC)c2)c1OC | 78% | 48.7% | 51.3% | 28.7% | 72.6% | 32.6% | 56.4% | 68.4% | 37.9% |
